# Screening data deposited in PubChem BioAssay by National Center for Advancing Translational Sciences (NCATS).
# L3MBTL1 block: qHTS Assay for the Inhibitors of L3MBTL1; Lethal(3)malignant brain tumor-like protein 1 (Homo sapiens), Q9Y468; hit rate 0.66% among 230,000; AlphaScreen L3MBTL1–H3K9me1 peptide binding; Potency, µM (series often up to 57.1 µM), without a hit: at the highest dose activity, negative = inhibition, actives largely listed as inhibitors; note: % is set by controls: 0 for no effect and ±100 for the full control effect; nearly all actives have a fitted effect of over 60% in size
#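 Displacement of a biotinylated histone H3(1-15) peptide monomethylated at Lys9 (75 nM) from L3MBTL1 (50 nM) was measured by AlphaScreen after a 30 min room-temperature compound incubation; cefsulodin titration served as intraplate control.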
# G9a block: qHTS Assay for Inhibitors of Histone Lysine Methyltransferase G9a; G9a H3K9 monomethylation, AlphaScreen, 2 h; Potency, µM (highest dose often 102 µM), without a hit: at the highest dose activity, negative = inhibition, hits mostly inhibitors; hit rate 8.8% among 350,000; note: % is set by controls: 0 for no effect and ±100 for the full control effect; nearly all actives have a fitted effect of over 75% in size
#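 Enzyme 20 nM + cpd, 15 min RT; add b-H3K9 pep 500 nM / SAM 20 uM; 2 h RT; anti-H3K9me1 Ab 0.5 ug/mL + SA donor / anti-rabbit acceptor beads 20 ug/mL each, 10 min; AlphaScreen read.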
# JMJD2A Tudor inh: qHTS Assay for Inhibitors of JMJD2A-Tudor Domain; Lysine-specific demethylase 4A (Homo sapiens), O75164; AlphaScreen JMJD2A-Tudor / H3K4me3 peptide binding; Potency, µM (doses to about 114 µM), without a hit: at the top dose activity change, negative = inhibition, actives largely listed as inhibitors; hit rate 4.4% among 390,000; note: % is set by controls: 0 for no effect and ±100 for the full control effect; nearly all actives have a fitted effect of over 50% in size
# BAZ2B inh: qHTS Assay for Inhibitors of BAZ2B; Bromodomain adjacent to zinc finger domain protein 2B (Homo sapiens), Q9UIF8; AlphaScreen BAZ2B-H3K14Ac peptide displacement; Potency, µM (highest dose often 114 µM), for the others: at the top dose activity change, negative = inhibition, usual class: inhibitors; hit rate 4.4% among 360,000; AID 504333, 2011; note: % is set by controls: 0 for no effect and ±100 for the full control effect; nearly all actives have a fitted effect of over 60% in size
#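 Inhibition is scored as reduced AlphaScreen emission. The BAZ2B/b-H3(5-23)K14Ac complex (50 nM each) in PBS pH 7.4, 0.01% Tween-20 meets compound (up to 110 uM) for 30 min at RT before bead addition.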
# Sfp PPTase inh: qHTS Assay for Inhibitors of Bacillus subtilis Sfp phosphopantetheinyl transferase (PPTase); Potency, µM, without a hit: largest response in the series, negative = inhibition, usual class: inhibitors; AID 1490, 2009; Biochemical Sfp PPTase activity, qHTS; 4'-phosphopantetheinyl transferase ffp (Bacillus subtilis), Q9F4F7; hit rate 3.5% among 310,000;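 note: the enzyme is Sfp with the accession as filed and its product quenches rhodamine fluorescence; 0% = enzyme reaction without inhibitor and -100% = no enzyme wells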
#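 Fluorescence-quenching assay with 15 nM Sfp, 5 uM rhodamine-CoA and 12.5 uM BHQ-2-labelled ybbR peptide in pH 7.6 Hepes/MgCl2 buffer. Enzyme was pre-incubated with compound for 15 min at room temperature. Rate was taken from the 30-min fluorescence change (525/598 nm).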
# HP1b chromo inh: HTS for Inhibitors of HP1-beta Chromodomain Interactions with Methylated Histone Tails. Chromobox protein homolog 1 (Homo sapiens), P83916. AlphaScreen HP1-beta / biotin-H3K9me3 peptide binding. Potency, µM (top dose mostly 114 µM), without a hit: at the top dose activity change, negative = inhibition, actives largely listed as inhibitors. hit rate 0.56% among 390,000; note: nearly all actives have a fitted effect of over 70% in size
#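 HP1-beta protein (50 nM final) preincubated 30 min at room temperature with biotinylated H3(1-18)K9me3 peptide (50 nM) in PBS pH 7.4, 0.01% Tween-20, then compound added for 30 min. AlphaScreen streptavidin donor/nickel chelate acceptor beads (10 ug/mL final), 30 min dark, luminescence read.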
# Numbers without * were called inactive; ? = inconclusive; . = no result shown; [ ] = remark or other dose. Hits are enriched below; roughly 12% of the tested compounds scored in any of these assays. Calls come from the whole dose curve; as a rule, active = well fitted curve in the direction sought with a large enough effect; inconclusive = small, poorly fitted or top-dose-only effect, or another doubt; inactive = no such curve, though single readings can be large; an effect the other way counts as inactive or inconclusive. Potency is the fitted concentration of half-maximal effect.
SMILES,L3MBTL1 block,G9a block,JMJD2A Tudor inh,BAZ2B inh,Sfp PPTase inh,HP1b chromo inh
COC(=O)c1ccc(NC(=O)C(C)Sc2nc(=O)cc(N)n2CCc2ccccc2)cc1 (stereo not given),.,?,-13%,?,.,18%
COC1=C(OC)C(=O)C(Sc2ccc3ccccc3c2)=CC1=O,.,.,3.5µM*,.,.,4.5µM*
COc1ccc(S(=O)(=O)NCc2cccn2Cc2cccc(C)c2)cc1OC,.,-3%[12.7 µM],-27%,?,.,5%
CCOC(=O)N1CCN([N+]([O-])=NOc2cc(O/N=[N+](\[O-])N(C)C)c([N+](=O)[O-])cc2[N+](=O)[O-])CC1,.,.,-19%,.,?,12%
Cc1ccc(S(=O)(=O)N(C)/N=C/C=C/c2ccccc2)cc1,9%,35µM*,-26%,-4%,2%,20%
O=C(NCc1ccccc1Cl)c1cccc(C(F)(F)F)c1,12%,45µM*,17%,20%,-3%,41%
Oc1ccc(-c2csc(Nc3ccc4c(c3)OCO4)n2)c(O)c1,.,.,56µM*,.,.,?
COc1ccccc1-c1sc2ccccc2c1-c1ccc(OCCN2CCCCC2)cc1,-16%,.,35µM*,.,.,?
O=C(c1ccc2c(c1)N(Cc1ccc(F)cc1)C(=O)c1ccccc1S2(=O)=O)N1CCN(Cc2ccccc2)CC1,.,-27%[59 µM],-22%,-25%,.,10%
CCN1CCN(c2cc(C)c3cc(NC(=S)NCCCN4CCc5ccccc5C4)ccc3n2)CC1,.,32µM*,?,?,4%,-12%
Cc1cc(=O)oc(C)c1C(=O)O,4%,-36%[12.7 µM],-28%,-19%,13%,6%
COc1ccc(N2C(=O)CSC2c2ccccc2[N+](=O)[O-])cc1 (stereo not given),-3%,50µM*,-23%,-28%,6%,7%
Fc1ccc(/C=C2\CCCC3=C2NC(=S)NC3c2ccc(F)cc2)cc1 (stereo not given),-6%,22µM*,.,?,45µM*,.
COn1c(=S)[nH]c2ccccc2c1=O,2%,?,89µM*,-9%,-9%,12%
Cc1cccc(NC(=O)Nc2cccs2)c1C,.,1µM*,-15%,-4%,.,8%
Cc1ccc(NC(=O)CCC(=O)c2cccs2)cc1,.,21%[12.7 µM],-4%,3%,14%,16%
O=c1nc2c(O)cccn2c2c1c(=O)[nH]c1ccccc12,-11%,45µM*,22µM*,?,-14%,-13%
O=C(Nc1ncccc1O)c1cccc(S(=O)(=O)N2CCN(c3ccc(F)cc3)CC2)c1,-17%,79µM*,-32%,-17%,.,7%
COc1cccc(-c2ccc3ncnc(NC4CC4)c3c2)c1,.,-3%[0.501 µM],.,.,8%,.
O=C(CC1C(=O)N(c2ccccc2)C(=O)N1Cc1ccco1)Nc1ccccc1 (stereo not given),2%,?,-30%,-37%,10%,0%
Cc1ccc(CNC(=O)c2c(-c3ccccc3Cl)noc2C)o1,.,-4%[59 µM],-8%,0%,.,31%[57 µM]
O=S(=O)(Cc1ccccc1)Nc1ccccc1,4%,.,4%,5%,9%,29%
O=C(COC(=O)c1ccccc1Nc1ccccc1)NCc1ccccc1,-5%,50µM*,1%,3%,10%,46%
O=c1[nH]c2cc(Cl)c(O)cc2o1,.,.,.,.,-8%,.
CCOC(=O)c1scc(-c2ccc(C)cc2)c1S(=O)(=O)Nc1cc(Cl)ccc1OC,.,-40%[59 µM],-24%,-39%,.,11%
SMILES,L3MBTL1 block,G9a block,JMJD2A Tudor inh,BAZ2B inh,Sfp PPTase inh,HP1b chromo inh
CSc1ncc(C(=O)N2CCN(c3cccc(C(F)(F)F)c3)CC2)c(C)n1,.,-2%[59 µM],-16%,-4%,.,10%
COc1ccc(-c2c[n+](CC(=O)c3ccccc3)c3n2CCCCC3)cc1,6%,14%[12.7 µM],-19%,0%,-1%,21%
Cc1ccc(-n2ncc(C(=O)Nc3cc(Cl)ccc3C)c2C2CCNCC2)cc1C,-9%,-40%,2%,-28%,12%,36%
CC[C@H](C)[C@H](NC(=O)[C@H](CO)NC(=O)[C@H](CC(C)C)NC(=O)[C@@H]1CCCN1C(=O)[C@@H]1CCCN1C(=O)[C@H](CC(=O)O)NC(=O)[C@@H](N)CC(=O)O)C(=O)N[C@@H](CC(=O)O)C(=O)N[C@@H](CC(C)C)C(=O)N[C@H](C(=O)N[C@@H](Cc1ccccc1)C(=O)N[C@@H](Cc1cnc[nH]1)C(=O)N[C@@H](CC(C)C)C(=O)N[C@@H](CC(C)C)C(=O)N[C@@H](CCCNC(=N)N)C(=O)N[C@H](C(=O)N[C@@H](CC(C)C)C(=O)N[C@@H](CC(C)C)C(=O)N[C@@H](CCC(=O)O)C(=O)N[C@@H](CC(C)C)C(=O)N[C@@H](C)C(=O)N[C@@H](CCCNC(=N)N)C(=O)N[C@H](C(=O)N[C@@H](CCC(N)=O)C(=O)N[C@@H](CO)C(=O)N[C@@H](CCC(N)=O)C(=O)N[C@@H](CCCNC(=N)N)C(=O)N[C@@H](CCC(=O)O)C(=O)N[C@@H](CCCNC(=N)N)C(=O)N[C@@H](C)C(=O)N[C@@H](CCC(=O)O)C(=O)N[C@@H](CCC(N)=O)C(=O)N[C@@H](CC(N)=O)C(=O)N[C@@H](CCCNC(=N)N)C(=O)N[C@H](C(=O)N[C@H](C(=O)N[C@@H](Cc1ccccc1)C(=O)N[C@@H](CC(=O)O)C(=O)N[C@@H](CO)C(=O)N[C@H](C(N)=O)C(C)C)[C@@H](C)CC)[C@@H](C)CC)[C@@H](C)O)[C@@H](C)O)[C@@H](C)O,.,.,.,.,4%,.
CN1CCN(S(=O)(=O)c2ccc(N3CCN(c4ccc(O)cc4)CC3)c([N+](=O)[O-])c2)CC1,-30%,7.9µM*,32µM*,?,.,71µM*
CC(NC(=O)/C=C/c1ccco1)c1nc2ccccc2n1Cc1c(Cl)cccc1Cl (stereo not given),-13%,8%[59 µM],4%,8%,50µM*,-5%
CN1CCC(=NNC(=O)C(=O)NCc2ccccc2)CC1,?,40µM*,-9%,-1%,1%,17%
COc1ccc(NC(=S)NC(=O)c2ccc(Br)o2)cc1,-23%[2.29 µM],-49%,-10%,-31%,?,0%
O=C(CSc1ncccc1C(=O)O)NC12CC3CC(CC(C3)C1)C2,-14%,32µM*,2%,?,?,27%
CCc1ccc(NC2=CC(=O)CC(c3ccco3)C2)cc1 (stereo not given),-7%,50µM*,?,?,?,8%
COc1cccc(C2=CC(c3cccc(OC)c3OC)n3nnnc3N2)c1 (stereo not given),?,10µM*,-12%,-5%,?,54%
CC1=NN(c2cccc(C(=O)O)c2)C(=O)/C1=C\C=C\c1ccco1,3.2µM*,7.9µM*,8.9µM*,10µM*,-23%,13µM*
COc1ccc(N2CCN(CC(O)COC(C)(C)C)CC2)cc1 (stereo not given),2%,10µM*,18µM*,45µM*,-19%,?
CCCCCCCCOc1ccc(C(=O)O)cc1,-12%,-6%[0.501 µM],-12%,-2%,.,36%
CC(=O)NS(=O)(=O)c1ccc(Nc2ccc([N+](=O)[O-])c3nonc23)cc1,.,-14%[59 µM],-2%,50µM*,6%,-5%
COc1ccc(OC)c(CNc2ccc3c(c2)CCC3)c1,.,32µM*,?,?,-2%,?
CC(C)OC(=O)Nc1ccc2c(c1)N(C(=O)N1CCN(C)CC1)c1ccccc1CC2,-10%,?,0.89µM*,40µM*,-18%,45µM*
CCOc1ccc(CCNC(=O)COC(=O)/C=C/c2ccc(OC)c(OC)c2)cc1OCC,.,-11%,-25%,-9%,1%,22%
CC[N+](CC)(CC)CC[C@](O)(c1ccccc1)C1CCCCC1,.,6%[21.5 µM],.,.,-9%,.
